According to PubChem BioAssay (NCATS):
Records with an inconclusive call do not appear. Calls of active or inactive are those of the source. Calls come from the whole dose curve; as a rule, active = well fitted inhibition curve with a large enough effect; inconclusive = small, poorly fitted or top-dose-only effect; inactive = flat fitted curve, though single readings scatter.

Legend:
[1] = qHTS profiling for inhibitors of Plasmodium falciparum proliferation (AID 504749);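 note: 0% = DMSO vehicle and full inhibition = artemisinin control; nearly all actives have a fitted effect of over 60% in size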; conditions: P. falciparum in erythrocytes, SYBR Green DNA, 72 h, at 28.7 µM (top of the series)
How it was run: (§1)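 Each compound contacts P. falciparum-infected red blood cells for 72 h at 37 C; lysis buffer (Tris, EDTA, saponin, Triton X, SYBR Green I) is added and fluorescence measured next morning; values normalized to controls.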

3D7 = experiment: as above; conditions: P. falciparum in erythrocytes, SYBR Green DNA, 72 h; series mostly up to 28.7 µM
How it was run: as §1

7G8 = experiment: as above; conditions: P. falciparum in erythrocytes, SYBR Green DNA, 72 h; series mostly up to 28.7 µM
How it was run: as §1

AA1029 = experiment: as above; conditions: P. falciparum in erythrocytes, SYBR Green DNA, 72 h; series mostly up to 28.7 µM
How it was run: as §1

AS120 = experiment: as above; conditions: P. falciparum in erythrocytes, SYBR Green DNA, 72 h; series mostly up to 28.7 µM
How it was run: as §1

ATS189 = experiment: as above; conditions: P. falciparum in erythrocytes, SYBR Green DNA, 72 h; series mostly up to 28.7 µM
How it was run: as §1

ATS95 = experiment: as above; conditions: P. falciparum in erythrocytes, SYBR Green DNA, 72 h; series mostly up to 28.7 µM
How it was run: as §1

C2A = experiment: as above; conditions: P. falciparum in erythrocytes, SYBR Green DNA, 72 h; series mostly up to 28.7 µM
How it was run: as §1

CP185 = experiment: as above; conditions: P. falciparum in erythrocytes, SYBR Green DNA, 72 h; series mostly up to 28.7 µM
How it was run: as §1

CP191 = experiment: as above; conditions: P. falciparum in erythrocytes, SYBR Green DNA, 72 h; series mostly up to 28.7 µM
How it was run: as §1

CP192 = experiment: as above; conditions: P. falciparum in erythrocytes, SYBR Green DNA, 72 h; series mostly up to 28.7 µM
How it was run: as §1

CP194 = experiment: as above; conditions: P. falciparum in erythrocytes, SYBR Green DNA, 72 h; series mostly up to 28.7 µM
How it was run: as §1

CP201 = experiment: as above; conditions: P. falciparum in erythrocytes, SYBR Green DNA, 72 h; series mostly up to 28.7 µM
How it was run: as §1

CP203 = experiment: as above; conditions: P. falciparum in erythrocytes, SYBR Green DNA, 72 h; series mostly up to 28.7 µM
How it was run: as §1

CP211 = experiment: as above; conditions: P. falciparum in erythrocytes, SYBR Green DNA, 72 h; series mostly up to 28.7 µM
How it was run: as §1

CP215 = experiment: as above; conditions: P. falciparum in erythrocytes, SYBR Green DNA, 72 h; series mostly up to 28.7 µM
How it was run: as §1

CP217 = experiment: as above; conditions: P. falciparum in erythrocytes, SYBR Green DNA, 72 h; series mostly up to 28.7 µM
How it was run: as §1

CP237 = experiment: as above; conditions: P. falciparum in erythrocytes, SYBR Green DNA, 72 h; series mostly up to 28.7 µM
How it was run: as §1

CP238 = experiment: as above; conditions: P. falciparum in erythrocytes, SYBR Green DNA, 72 h; series mostly up to 28.7 µM
How it was run: as §1

CP247 = experiment: as above; conditions: P. falciparum in erythrocytes, SYBR Green DNA, 72 h; series mostly up to 28.7 µM
How it was run: as §1

COC(=O)CCC[N+](C)(C)C
inactive: activity, negative = inhibition ([1]; parasite line A) 18.8% | activity, negative = inhibition ([1]; parasite line B) 3.25% | Potency (3D7) | Potency (7G8) | Potency (AA1029) | Potency (AS120) | Potency (ATS189) | Potency (ATS95) | Potency (C2A) | Potency (CP185) | Potency (CP191) | Potency (CP192) | Potency (CP194) | Potency (CP201) | Potency (CP203) | Potency (CP211) | Potency (CP215) | Potency (CP217) | Potency (CP237) | Potency (CP238) | Potency (CP247)

CC(C)c1nc(N(C)S(C)(=O)=O)nc(-c2ccc(F)cc2)c1/C=C/C(O)CC(O)CC(=O)O (stereo unspecified)
inactive: activity, negative = inhibition ([1]; parasite line A) 3.93% | activity, negative = inhibition ([1]; parasite line B) -1.83% | Potency (3D7) | Potency (7G8) | Potency (AA1029) | Potency (AS120) | Potency (ATS189) | Potency (ATS95) | Potency (C2A) | Potency (CP185) | Potency (CP191) | Potency (CP192) | Potency (CP194) | Potency (CP201) | Potency (CP203) | Potency (CP211) | Potency (CP215) | Potency (CP217) | Potency (CP237) | Potency (CP238) | Potency (CP247)

OCl
inactive: activity, negative = inhibition ([1]; parasite line A) 10.5% | activity, negative = inhibition ([1]; parasite line B) 2% | Potency (3D7) | Potency (7G8) | Potency (AA1029) | Potency (AS120) | Potency (ATS189) | Potency (ATS95) | Potency (C2A) | Potency (CP185) | Potency (CP191) | Potency (CP192) | Potency (CP194) | Potency (CP201) | Potency (CP203) | Potency (CP211) | Potency (CP215) | Potency (CP217) | Potency (CP237) | Potency (CP238) | Potency (CP247)

O=C1c2ccccc2C(=O)c2c1ccc(O)c2O
inactive: activity, negative = inhibition ([1]; parasite line A) 4.44% | activity, negative = inhibition ([1]; parasite line B) -3.93% | Potency (3D7) | Potency (7G8) | Potency (AA1029) | Potency (AS120) | Potency (ATS189) | Potency (ATS95) | Potency (C2A) | Potency (CP185) | Potency (CP191) | Potency (CP192) | Potency (CP194) | Potency (CP201) | Potency (CP203) | Potency (CP211) | Potency (CP215) | Potency (CP217) | Potency (CP237) | Potency (CP238) | Potency (CP247)

Cc1ccccn1
inactive: activity, negative = inhibition ([1]; parasite line A) 14.6% | activity, negative = inhibition ([1]; parasite line B) 15% | Potency (3D7) | Potency (7G8) | Potency (AA1029) | Potency (AS120) | Potency (ATS189) | Potency (ATS95) | Potency (C2A) | Potency (CP185) | Potency (CP191) | Potency (CP192) | Potency (CP194) | Potency (CP201) | Potency (CP203) | Potency (CP211) | Potency (CP215) | Potency (CP217) | Potency (CP237) | Potency (CP238) | Potency (CP247)

OCC1(CO)COC(C(Cl)(Cl)Cl)OC1
inactive: activity, negative = inhibition ([1]; parasite line A) 2.06% | activity, negative = inhibition ([1]; parasite line B) 5.66% | Potency (3D7) | Potency (7G8) | Potency (AA1029) | Potency (AS120) | Potency (ATS189) | Potency (ATS95) | Potency (C2A) | Potency (CP185) | Potency (CP191) | Potency (CP192) | Potency (CP194) | Potency (CP201) | Potency (CP203) | Potency (CP211) | Potency (CP215) | Potency (CP217) | Potency (CP237) | Potency (CP238) | Potency (CP247)
